Assay outcomes: PubChem, The Scripps Research Institute Molecular Screening Center
TEAD-YAP block = TEAD-YAP interaction inhibition, primary screen, TEAD-YAP interaction inhibitor project, luminescence, HEK-TIYL cells; 640,000 tested, 1.4% active; TEAD-Gal4/YAP UAS-luciferase luminescence; inhibition, % at 9.12 µM; AID 1259422, 2018; in the data active = inhibition above about 32%
MITF primary = MITF inhibitors, primary screen, biochemical, AlphaScreen, human; Microphthalmia-associated transcription factor (Homo sapiens), O75030; AlphaScreen MITF homodimerization, bead proximity signal; inhibition, % at 2.6 µM; 650,000 tested, 0.91% active; in the data active = inhibition above about 50%
Target sequence (O75030 whole entry, looked up): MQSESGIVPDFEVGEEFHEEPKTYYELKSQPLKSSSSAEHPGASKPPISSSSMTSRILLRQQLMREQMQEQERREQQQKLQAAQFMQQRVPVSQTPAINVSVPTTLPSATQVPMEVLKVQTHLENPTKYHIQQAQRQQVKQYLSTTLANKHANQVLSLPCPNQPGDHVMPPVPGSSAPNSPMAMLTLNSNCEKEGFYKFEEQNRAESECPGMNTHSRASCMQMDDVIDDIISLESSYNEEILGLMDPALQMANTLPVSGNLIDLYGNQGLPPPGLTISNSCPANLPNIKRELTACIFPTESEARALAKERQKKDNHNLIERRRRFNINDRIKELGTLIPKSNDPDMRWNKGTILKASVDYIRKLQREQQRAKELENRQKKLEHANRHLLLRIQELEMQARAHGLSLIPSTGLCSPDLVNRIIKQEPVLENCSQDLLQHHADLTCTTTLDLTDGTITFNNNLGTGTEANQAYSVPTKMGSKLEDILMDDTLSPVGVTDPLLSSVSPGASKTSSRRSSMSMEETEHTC
GPR151 activ = activators of human GPR151, primary screen, cell-based, PathHunter beta-arrestin, luminescence; G-protein coupled receptor 151 (Homo sapiens), Q8TDV0; PathHunter beta-arrestin GPR151 cells; activation, % at 11.2 µM; 650,000 tested, 1% active; in the data active = activation above about 4.9%
FBW7 activator = FBW7 E3 ligase activators, primary screen, biochemical, AlphaScreen, human. normalized activity (activation), % at 26.1 µM. AlphaScreen FBW7–phospho-cyclin E peptide binding, activator screen. F-box/WD repeat-containing protein 7 (Homo sapiens), Q969H0. 650,000 tested, 0.13% active; in the data active = normalized activity above about 1.9%;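 note: purified mutant Fbw7 with reduced substrate affinity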
Hits are given with their value; 0 = inactive. Sampled rows, rich in hits. Any-hit rate of the full collection: about 3.5%.

SMILES	TEAD-YAP block	MITF primary	GPR151 activ	FBW7 activator
COC(=O)C1=C(C)N(Cc2cccnc2)C(=O)/C1=C\c1ccc(Cl)c(Cl)c1	0	0	0	0
Oc1ccc(Br)cc1/C=N/Nc1ncnc2nc[nH]c12	72	75	0	0
C=CCN1C(=O)S/C(=C/c2ccc(Cl)s2)C1=O	0	0	0	0
O=C1NC(=Nc2ccc(O)cc2)S/C1=C\c1ccc(F)cc1	32	0	0	0
COc1ccc(-n2nnc3c(=O)n(Cc4ccccc4F)cnc32)cc1	0	0	0	0
COc1ccc(CC(=O)Nc2cc(C(=O)O)cc(C(=O)O)c2)cc1	0	0	0	0
N/C(=N\OC(=O)c1ccccc1I)c1ccccn1	0	0	0	0
O=[N+]([O-])c1ccc(Nc2nccs2)c([N+](=O)[O-])c1	59	0	0	0
CCN(CC)C(=O)c1c(NC(=O)c2ccco2)sc2c1CCC(C(C)(C)C)C2 (centres undefined)	0	0	0	0
CN(C)S(=O)(=O)N=C1C=CC(=NS(=O)(=O)N(C)C)C=C1	0	54.8	0	0
Nc1cccc(N2C(=O)c3cccc(N)c3C2=O)c1	0	0	0	0
CCOC(=O)c1sc2nc(SCC(=O)NCc3ccco3)n(CCc3ccccc3)c(=O)c2c1C	0	0	0	0
COc1ccc(-c2nc3cc(C)ccc3o2)cc1	69	0	0	0
O=C(Cc1ccc([N+](=O)[O-])cc1)Nc1cnn(Cc2ccc(Cl)cc2)c1	0	0	0	0
O=CNc1cccc2c1sc1nc[nH]c(=O)c12	53	0	0	0
CCNC(=O)N1CCCC(c2nnc(-c3ccccc3F)s2)C1 (centres undefined)	38	0	0	0
Nc1ccc(Cl)c(NC(=O)c2ccc(Cl)cc2Cl)c1	87	0	0	0
CC(C)Cn1c(N/N=C/c2ccc(Br)cc2)nc2c1c(=O)[nH]c(=O)n2C	0	0	0	0
CCC(=O)Oc1ccc(-c2cnc3ccccc3n2)cc1	41	0	0	0
CC1(C)CC(=O)c2sc(NC(=O)CSc3ccc(F)cc3)nc2C1	0	0	0	0
O=C(NCc1cccnc1)c1cnc(N2CCN(c3ccccn3)CC2)c2ccccc12	39	0	0	0
C/C(=N/Nc1nc(-c2ccccc2)cs1)C(C)(C)C	61	0	0	0
CCS(=O)(=O)c1ccc2c(c1)N(Cc1ccc(S(C)(=O)=O)cc1)C(=O)C(C)O2 (centres undefined)	0	0	0	0
c1ccc(CNc2nc(Nc3ccc(-n4ccnc4)cc3)nc3c2ncn3-c2ccsc2)cc1	0	0	0	0
O=C(c1ccccn1)N1CCN(C(=O)c2ccccn2)CC1	0	0	0	0
SMILES	TEAD-YAP block	MITF primary	GPR151 activ	FBW7 activator
Cc1cccc(-c2nnc(NC(=O)c3ccccc3F)s2)c1	0	0	0	1.9
O=C1c2cccc3cccc(c23)C(=O)N1CCN1CCCCC1	67.6	0	0	0
O=C(CSc1nnc2c(n1)[nH]c1ccc(F)cc12)Nc1cccc(C(=O)O)c1	0	0	0	0
COc1ccc2cc3c(N)[nH]nc3nc2c1	80	0	0	0
O=C(CSc1nnc(Nc2ccccc2)s1)N1CCCc2ccccc21	0	0	0	0
O=C(N/N=C/c1ccc(Br)s1)c1ccncc1	36	0	0	0
CCOc1ccc(/C=N/NC(=O)/C(=C/c2ccccc2O)NC(=O)c2ccccc2)cc1	88	0	0	0
CCOC(=O)c1c(NC(=O)c2ccc(C(C)=O)cc2)sc2c1CC(C)(C)NC2(C)C	0	0	0	0
Cc1ccccc1C(=O)Nc1ccccc1NC(=O)Nc1ccc2c(c1)OCO2	0	0	0	0
CCCCC(=O)Nc1sc2c(c1C(N)=O)CCN(C(=O)OCC)C2	50	0	0	0
C=CCNC(=O)C1CCC(=O)N1C(C)C (centres undefined)	0	0	0	2.1
CC(C)C(=O)N1CCCC(c2nnc(-c3ccccc3F)s2)C1 (centres undefined)	92.6	0	0	0
O=C(COc1ccc(Cl)cc1)Nc1ccc(F)cc1	0	0	0	0
COc1ccc(N=Cc2c(O)n(-c3cccc(OC)c3)c(=O)[nH]c2=O)cc1	0	76	0	0
c1ccc(CC2CCN(Cc3ccccn3)CC2)cc1	0	0	0	0
O=C1NCCN(CCc2ccccc2)C1CC(=O)N1CC=C(c2ccccc2)CC1 (centres undefined)	0	0	0	0
Cc1ccc(C2=Nn3c(nnc3-c3ccccc3)SC2)cc1	60	0	0	0
O=C1CCCC2=C1C(c1cccs1)c1c(n[nH]c1-c1ccc([N+](=O)[O-])cc1)N2 (centres undefined)	42	0	0	0
COC(=O)c1cc(C(=O)Nc2cc(F)cc(F)c2)cc([N+](=O)[O-])c1	0	0	0	0
CC(C)CCNS(=O)(=O)c1ccc(Oc2ccc(S(=O)(=O)NCCC(C)C)cc2)cc1	33.2	0	0	0
COc1cc(C2C(C#N)=C(N)Oc3ccc4ccccc4c32)cc(OC)c1OC (centres undefined)	48	0	0	0
Cc1ccc(-c2csc(NC(=O)c3ccc(S(=O)(=O)N(C)C)cc3)n2)c(C)c1	35	0	0	0
CCCNC(=O)CCn1nc(-c2ccc(C)cc2)c2ccccc2c1=O	0	0	0	0
COc1ccccc1CCNC(=O)c1ccc2c(c1)CC(c1nc3ccc(-c4ccnc(N)n4)cc3[nH]1)CO2 (centres undefined)	0	0	0	3.0
COc1ccccc1N1CCN(c2ncc(C(=O)Nc3nnc(C)s3)c3ccccc23)CC1	0	0	0	0
SMILES	TEAD-YAP block	MITF primary	GPR151 activ	FBW7 activator
COc1ccc(-c2nnc(SCC(=O)c3ccc[nH]3)o2)cc1	39	0	0	0
COCCN1CCN(Cc2nc(-c3ccccn3)no2)CC1	0	0	0	0
CCN(CC)C(=O)C1c2cc(OC)c(OC)cc2C(=O)N2CCc3ccccc3C12 (centres undefined)	0	0	0	0
Cc1ccc2sc(NC(=O)/C=C/C(=O)O)nc2c1	0	0	0	0
CCCN1C(=O)C(O)(CC(=O)c2ccccc2O)c2cc(Br)ccc21 (centres undefined)	38	0	0	0
Cc1ccc(OCCCCNCCN2CCOCC2)c(C(C)(C)C)c1	0	0	0	0
O=C(CCC1CCCCC1)N(c1ccccc1)C1C=CS(=O)(=O)C1 (centres undefined)	0	0	0	0
O=C(O)c1cccc(COc2ccc(CO)cc2Cl)c1	95.0	0	0	0
Cc1nc(CC(=O)N2CC[C@H]3[C@H](CCC(=O)N3CC3CCCCC3)C2)cs1	0	0	0	0
O=C1NC(c2ccccc2)=N/C1=C/c1ccccc1	0	0	0	0
O=C(CCS(=O)(=O)Cc1ccccc1)Nc1ccc(Cl)cn1	0	0	0	0
CCCc1ccc(OCC(=O)Nc2nccs2)cc1	81	0	0	0
COc1ccc2cc3cc(C(=O)Nc4cc(OC)c(OC)c(OC)c4)oc3nc2c1	58	0	0	0
C=CCn1c(-c2ccccc2)cnc1SCC(=O)Nc1ccccc1	0	0	0	0
